Most compounds without a hit are left out; they make up all but 2% or so of the library.
TDP-43 yeast inh = TDP-43 toxicity inhibition in yeast; TDP-43 expressing yeast growth rescue, BacTiter-Glo, 24 h; Potency, µM (series often up to 46.1 µM), inactives show at the highest dose growth rescue (activation), usual class: activators; hit rate 1.8% among 410,000; also: potency is read from the fitted curve at half-maximal effect; % of control where 0% means no effect; nearly all actives have a fitted effect of over 50% in size
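Galactose-induced TDP-43 yeast, OD600=0.02, compound pinned; 24 hr, 30 deg C; BacTiter-Glo luminescence for growth. Inhibitors of TDP-43 toxicity read as activators.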
aSyn rescue = alpha-synuclein toxicity inhibition in yeast. hit rate 0.14% among 370,000. AID 652106. Potency, µM (doses to about 46.1 µM), without a hit: at the highest dose growth rescue (activation), usual class: activators. Yeast expressing alpha-synuclein, growth rescue, BacTiter-Glo, 24 h; also: potency is read from the fitted curve at half-maximal effect; % of control where 0% means no effect; nearly all actives have a fitted effect of over 65% in size
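Galactose-induced alpha-syn yeast (OD600=0.02, raffinose-pregrown) + pinned cpd, 24 hr, 30 deg C; growth by BacTiter-Glo luminescence. Growth restoration scores as activation.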
LDHA inh = inhibitors of human lactate dehydrogenase A; purified LDHA, NADH/diaphorase-resazurin fluorescence; stronger effect = lower value; hit rate 0.15% among 480,000; activity change, % (values are at about 110 or 230 µM); AID 1347041; P00338; in the data active = activity change below about -30%; inconclusive = mostly about -25% to -30%;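 also: plate controls were DMSO wells for no effect and wells without enzyme for full effect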
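Human LDH5 at 2 nM final in Tris HCl pH 7.4 with 0.06 mM NADH and 0.2 mM pyruvate, reacted 5 minutes at room temperature. Remaining NADH coupled via diaphorase/resazurin; resorufin fluorescence read at 0 and 20 minutes, normalized to enzyme-free and DMSO wells.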
IDH1 R132H inh = human IDH1 R132H inhibition; O75874; IDH1-R132H enzyme, NADPH consumption, diaphorase/resazurin fluorescence; Potency, µM (top dose mostly 76.6 µM), for the others: at the highest dose activity change, negative = inhibition, usual class: inhibitors; hit rate 0.093% among 390,000; also: potency is read from the fitted curve at half-maximal effect; % is scaled to controls: 0 for no effect and ±100 for the full control effect; nearly all actives have a fitted effect of over 65% in size
Target sequence (O75874 whole entry R132H, stated change not applied): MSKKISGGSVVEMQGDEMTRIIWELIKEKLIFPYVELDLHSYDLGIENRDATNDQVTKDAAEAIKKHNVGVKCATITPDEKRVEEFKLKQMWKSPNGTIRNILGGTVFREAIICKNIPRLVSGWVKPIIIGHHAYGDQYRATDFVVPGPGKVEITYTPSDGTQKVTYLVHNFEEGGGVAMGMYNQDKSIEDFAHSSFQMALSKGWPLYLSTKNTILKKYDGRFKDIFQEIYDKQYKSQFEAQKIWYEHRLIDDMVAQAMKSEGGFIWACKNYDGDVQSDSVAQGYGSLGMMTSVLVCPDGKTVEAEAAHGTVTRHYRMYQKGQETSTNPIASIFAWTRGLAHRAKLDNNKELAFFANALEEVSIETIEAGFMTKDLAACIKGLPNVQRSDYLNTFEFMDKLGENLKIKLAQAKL
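IDH1-R132H (0.5 ug/mL) preincubated 30 min with compound, then NADPH (0.016 mM) and alpha-KG (2 mM) added; 80 min at RT, pH 7.5. Remaining NADPH coupled via diaphorase/resazurin to fluorescence (540/590 nm); concentration-response curves normalized to no-enzyme control.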
FUS yeast rescue = rescues growth of FUS-expressing yeast; AID 1347120; Potency, µM (titrated, usually from 76.6 µM), actives largely listed as activators; hit rate 0.24% among 390,000; S. cerevisiae FUS-expressing, growth rescue, OD600, 24 h;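 also: potency is read from the fitted curve at half-maximal effect; plate controls were DMSO vehicle for no effect and reference control for full effect; nearly all actives have a fitted effect of over 55% in size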
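Compound concentration series was pinned onto galactose-induced FUS-expressing yeast seeded at OD 0.005. Plates sat 24hr at 30C; absorbance at 600 nm gave growth. DMSO served as background control.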
Abeta yeast res = compounds reversing amyloid beta toxicity in yeast; yeast expressing A-beta42, growth rescue, OD600, 48 h; response scale: 0% DMSO, 100% iron-clioquinol control; AID 1347071; hit rate 0.063% among 410,000; Potency, µM (doses to about 46.1 µM), hits mostly activators; also: potency is read from the fitted curve at half-maximal effect; nearly all actives have a fitted effect of over 55% in size
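Yeast A-beta toxicity model in growth medium with pinned compounds, 48 h at 30 C; growth read as absorbance at 600 nm. Normalized to FeCl3/clioquinol equimolar mix (positive) and DMSO (negative).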
IDH1 autofl = autofluorescence interference, mutant IDH1 hit counter-screen | Resorufin detection reagent fluorescence interference, cell-free | inhibition of signal, % at 51.2 µM | shares compounds with IDH1 R132H inh | AID 623980 | 750 tested, under 10 active;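 also: 0% = wells with normal resorufin and full inhibition = wells lacking resorufin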
IDH1 WT = inhibits human wild-type IDH1, mutant selectivity check. shares compounds with IDH1 R132H inh. WT IDH1 enzyme, NADPH diaphorase/resazurin fluorescence. Potency, µM (highest dose often 115 µM), for inactives: top-dose activity change, negative = inhibition, most hits filed as inhibitors. hit rate 9% among 750;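 also: potency is read from the fitted curve at half-maximal effect; 0% = full WT IDH1 enzyme control and full inhibition = no enzyme wells; nearly all actives have a fitted effect of over 55% in size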
Target sequence (O75874 whole entry, looked up): as the sequence (O75874 whole entry R132H, stated change not applied) above, with H132R counted along it
mIDH1 confirm = confirmation of human mutant IDH1 inhibitors | shares compounds with IDH1 R132H inh | IDH1 R132H enzyme, NADPH diaphorase/resazurin fluorescence | Potency, µM (top dose mostly 76.6 µM), for the others: at the highest dose activity change, negative = inhibition, actives largely listed as inhibitors | hit rate 83% among 750; also: potency is read from the fitted curve at half-maximal effect; nearly all actives have a fitted effect of over 50% in size
* marks the source's active call; other numbers are inactive results; i = inactive; ? = inconclusive; nt = not tested or not shown; [ ] = dose if it differs, or a comment. Unless noted, calls follow the shape of the dose curve; as a rule, active = well fitted curve in the direction sought with a large enough effect; inconclusive = small, poorly fitted or top-dose-only effect, or another doubt; inactive = no such curve, though single readings can be large; an effect the other way counts as inactive or inconclusive.

SMILES	TDP-43 yeast inh	aSyn rescue	LDHA inh	IDH1 R132H inh	FUS yeast rescue	Abeta yeast res	IDH1 autofl	IDH1 WT	mIDH1 confirm
CCNC(=O)/C(C#N)=C/c1c(N(Cc2ccccc2)Cc2ccccc2)nc2ccccn2c1=O	-14%	-1%	0	?	nt	i	-4	1%	20µM*
c1ccc2[nH]c(CNc3nc(N4CCOCC4)nc4c3ncn4-c3ccsc3)nc2c1	nt	nt	nt	nt	i	nt	nt	nt	nt
O=C(NC1CCCCC1)N(Cc1ccc(F)cc1)Cc1nc2ccccc2c(=O)[nH]1	-16%	-4%	-4	?	i	i	0	10%	28µM*
O=c1cc(-c2ccccc2)c2ccc3c(c2o1)CN(Cc1ccccc1)CO3	16%	nt	-8	-19%	i	i	nt	nt	nt
CC(CCc1ccccc1)NC(=O)COC(=O)c1ccc(S(C)(=O)=O)c([N+](=O)[O-])c1 (stereo not given)	1%	-6%	-4	?	i	i	-3	2%	?
C[N+]1=C(/C=C/Nc2ccccc2Cl)C(C)(C)c2ccccc21	-13%	0%	-1	7%	i	i	nt	nt	nt
Cc1[nH]c2ccccc2c1N=Nc1ccc(F)cc1	?	-39%	-5	19%	i	i	nt	nt	nt
N#CC(=C1C=C(Br)C(=NO)C=C1Cl)c1ccc(Cl)cc1	?	-2%	6	?	i	i	6	?	28µM*
CCc1ccc(Sc2cc(C(=O)NC(C)CC)c3ccccc3n2)cc1 (stereo not given)	9%	-4%	3	?	i	i	-5	-12%	?
Cc1ccc(C(C(=O)NC2CCCCC2)N(Cc2ccco2)C(=O)C2COc3ccccc3O2)o1 (stereo not given)	-13%	0%	-2	?	i	i	0	-3%	13µM*
COc1ccccc1OCCn1c(=O)sc2ccccc21	?	10%	-6	0%	i	i	nt	nt	nt
CCOc1ccc2c(c1)cc(C(=O)NCc1ccco1)n2C	nt	nt	8	nt	nt	nt	nt	nt	nt
O=C(Cc1ccccc1)Nc1c(C(=O)c2ccccc2)oc2ccccc12	15%	nt	-3	-9%	i	i	nt	nt	nt
Cc1nc(C)c(-c2csc(Nc3ccc(F)cc3)n2)s1	nt	-13%	3	14%	i	?	nt	nt	nt
CCNc1c(N)c(=O)oc2ccccc12	-5%	-1%	-3	2%	i	i	nt	nt	nt
CCN(CCO)c1ncnc2c1sc1nc(C(C)C)c3c(c12)CC(C)(C)OC3	3%	?	5	?	i	i	-13	7.1µM*	6.3µM*
Fc1ccc(C2C=C(c3ccccc3)NC(=S)N2)cc1 (stereo not given)	nt	nt	-8	nt	nt	nt	nt	nt	nt
Cc1ccc(C(=O)CC2(O)C(=O)N(CCc3ccccc3)c3ccc(Br)cc32)o1 (stereo not given)	-11%	25%	3	9%	?	i[9.22 µM]	nt	nt	nt
Cc1ccc(S(=O)(=O)Nc2ccccc2CNc2ccccn2)cc1	19%	-2%	1	6%	nt	i	nt	nt	nt
COc1cccc(C2c3c(-c4ccccc4O)n[nH]c3C(=O)N2CCc2ccc(OC)c(OC)c2)c1 (stereo not given)	0%	nt	-12	?	i	i	-1	10%	25µM*
